This is an account of results in PubChem BioAssay.

The test system of test [1] is TRPC4 beta (transient receptor potential cation channel C4), mouse. The experiment in a line: activators of mouse TRPC4 channel, confirmation, cell-based, Fluo4 calcium, HEK293 TRPC4beta/mu-opioid, duplicates, 10 µM (AID 2426).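 For activation: percent rise of integrated ratio over buffer wells lacking compound which define 0%.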 The following applies: Fluo4 calcium fluorescence, at 10 µM; active compounds read high.
The test system of test [2] is transient receptor potential cation channel C4 beta (TRPC4), mouse. Nature of the test: activators of mouse TRPC4 channel, confirmation, cell-based, second round, Fluo4, HEK293 TRPC4beta/mu-opioid, 1 µM (AID 2461;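 active = primary screen active and over 50% activation in each of two duplicate runs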). The following applies: Fluo4 calcium fluorescence, at 1 µM; active compounds read high.
Test [3] relates to TRPC4 (transient receptor potential cation channel C4 beta), mouse. The experiment in a line: positive allosteric modulators of mouse TRPC4, confirmation, cell-based, second round, Fluo-4, HEK293 TRPC4beta/mu-opioid, 1 µM (AID 2554;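 active = primary screen hit whose fluorescence ratio, in both repeats, exceeds the weak agonist control mean by 3 SD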). The note with it: DAMGO EC20, Fluo-4 calcium flux, at 1 µM; active compounds read high. (In general: Calcium assays in cells follow changes in intracellular calcium, usually with a dye or a luminescent sensor.)

For test [4], the system named is TRPC4 beta (transient receptor potential cation channel C4), mouse. The experiment in a line: positive allosteric modulators of mouse TRPC4, confirmation, cell-based, Fluo-4, HEK293 TRPC4beta/mu-opioid (AID 2555;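 active = primary screen hit whose calcium fluorescence ratio, in both repeats, exceeds the weak agonist control mean by 3 SD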). The following applies: DAMGO EC20, Fluo-4 calcium flux, at 10 µM; active compounds read high.
Test [5] deals with Short transient receptor potential channel 4 (Mus musculus) (UniProt Q9QUQ5). The experiment in a line: inhibitors of mouse TRPC4 channel, confirmation, cell-based, Fluo4, HEK293 TRPC4beta/mu-opioid (AID 2636;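 active = calcium signal cut by more than 3 SD below the full-agonist control yet still positive, in both repeats and the earlier primary screen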). The following applies: DAMGO, Fluo4 calcium flux, at 10 µM; active compounds read high.
For test [6] the target is unchanged. The experiment in a line: inhibitors of mouse TRPC4 channel, confirmation, cell-based, second round, Fluo4, HEK293 TRPC4beta/mu-opioid, 1 µM (AID 2637;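 active = calcium signal ratio cut to more than 3 SD under the fully stimulated control mean yet still positive, in both repeats and the primary screen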). The following applies: Fluo4 calcium flux, DAMGO, at 1 µM; active compounds read high.
The target is the same in test [7]. The experiment in a line: mouse TRPC4 channel activators, dose response, cell-based, HEK293 TRPC4/mu-opioid, Fluo-4 calcium (AID 434937;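 active = primary screen activator hit with a dose response curve and TRPC4 channel activation at any tested dose; inactive = no activation, no dose response, or not a primary hit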).
Test [8] shares this target. Nature of the test: TRPC4 positive allosteric modulators, dose response, cell-based, HEK293 TRPC4/mu-opioid, Fluo-4 calcium, EC20 DAMGO (AID 434941;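 active = earlier screen potentiator hit that boosts the TRPC4 ion channel at some dose, with a dose response; inactive = no potentiation, no dose response, or not a prior hit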;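 note: calcium entry triggered by an EC20 dose of DAMGO at the co-expressed mu-opioid receptor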).
Test [9] has the same target. Nature of the test: mouse TRPC4 channel inhibitors, dose response, cell-based, HEK293 TRPC4/mu-opioid, Fluo-4 calcium (AID 434942;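 active = primary screen inhibitor hit that blocks the TRPC4 channel at some tested dose, yielding a dose curve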).
Test [10] addresses Short transient receptor potential channel 6 (Mus musculus) (UniProt Q61143). Nature of the test: inhibition of mouse TRPC6 channel, confirmation, selectivity assay for TRPC4 inhibitor project, cell-based, HEK293, membrane potential dye, duplicate (AID 434948;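 active = active in primary screen and both duplicates, each dropping signal beyond three positive-control SD with fluorescence still positive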). The following applies: HEK293 TRPC6, membrane potential dye fluorescence, at 10 µM, stimulated with maximal-effect acetylcholine; active compounds read high.

For test [11] the target is unchanged. Nature of the test: activation of mouse TRPC6 channel, confirmation, selectivity assay for TRPC4 activator project, cell-based, HEK293, membrane potential dye, duplicate (AID 434950;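 active = membrane potential signal rise above negative control mean plus 3 SD in both duplicates, also active in the earlier TRPC4 screen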;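 for activation: 0% = buffer only wells and 100% = acetylcholine maximal-effect wells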). The following applies: HEK293 TRPC6, membrane potential fluorescence, at 10 µM; active compounds read high.
The target is the same in test [12]. The experiment in a line: TRPC6 potentiation by TRPC4 potentiator hits, confirmation, selectivity assay for TRPC4 potentiator project, HEK293 cells, membrane potential dye, duplicate (AID 434952;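 active = compound raising the membrane signal above positive-control mean plus 3 SD in both repeats, and a primary screen hit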). The note with it: HEK293 TRPC6, membrane potential dye fluorescence, at 10 µM, maximal acetylcholine added after compound; active compounds read high.
In test [13] the target is Short transient receptor potential channel 4 (Mus musculus) (UniProt Q9QUQ5). The experiment in a line: calcium flux activators in TRPC4/5HT1a cells, counter-screen for TRPC4 activator project, cell-based, second counter screen, HEK293 TRPC4/5HT1a, Fluo-4 (AID 434977;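 active = calcium signal rise above buffer-control mean plus 5 SD in both duplicates, and also a hit in the primary screen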;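 for activation: plate controls were assay buffer for no effect and maximal serotonin response for full effect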). The note with it: Fluo-4 calcium flux, at 10 µM; active compounds read high.
Test [14] is described as follows: calcium flux inhibitors in TRPC4/5HT1a cells, confirmation, counter-screen for TRPC4 inhibitor project, cell-based, second counter screen, HEK293 TRPC4/5HT1a, Fluo-4 (AID 434978;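 active = primary screen active whose calcium signal fell more than 3 SD beyond the full-serotonin control mean in both duplicate plates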;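 for outcome: serotonin given first at submaximal then at maximal dose after compound preincubation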). The following applies: Fluo-4 calcium flux, at 10 µM, serotonin added to trigger calcium flux; active compounds read high.
Test [15] deals with TRPC4 (mouse), co-expressed with 5HT1a in HEK293. Nature of the test: calcium flux potentiators in TRPC4/5HT1a cells, confirmation, counter-screen for TRPC4 potentiator project, cell-based, second counter screen, HEK293 TRPC4/5HT1a, Fluo-4 (AID 434979;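 active = signal rise over 3 SD above mean of control wells given weak agonist, in both repeats and first screen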). The note with it: Fluo-4 calcium flux, at 10 µM, serotonin added at its EC20 dose; active compounds read high.
Test [16] is described as follows: calcium flux activation in mu-opioid HEK293 cells, confirmation, counter-screen for TRPC4 activator project, cell-based, HEK293 mu-opioid receptor line (AID 449723;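 active = hit in primary screen, with calcium signal over 5 SD above buffer well mean in both duplicates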;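 note: counter screen cells carry the mu-opioid receptor alone and lack TRPC4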). The following applies: Fluo-4 calcium fluorescence, at 10 µM; active compounds read high.
Test [17] is described as follows: calcium flux enhancement in mu-opioid HEK293 cells, confirmation, counter-screen for TRPC4 allosteric potentiator project, cell-based, HEK293 mu-opioid receptor line (AID 449724;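 active = calcium signal rise more than 3 SD above the low-dose agonist control mean, in both duplicate plates and the primary screen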;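 note: HEK293 cells carrying mu-opioid receptor only with no TRPC4 channel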). The following applies: Fluo-4 calcium flux, at 10 µM, compound added before EC20 DAMGO stimulus; active compounds read high.

SMILES strings stand for the structures. For some assays here: Potency and affinity values are given separately. Active and inactive are the calls of the source.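 Rule for the calls, unless noted: active = fluorescence ratio normalized to control raised more than 50% in primary screen plus both repeat runs; inactive = the rest.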

Sequence of Short transient receptor potential channel 4 (Mus musculus) (Q9QUQ5 whole entry, looked up): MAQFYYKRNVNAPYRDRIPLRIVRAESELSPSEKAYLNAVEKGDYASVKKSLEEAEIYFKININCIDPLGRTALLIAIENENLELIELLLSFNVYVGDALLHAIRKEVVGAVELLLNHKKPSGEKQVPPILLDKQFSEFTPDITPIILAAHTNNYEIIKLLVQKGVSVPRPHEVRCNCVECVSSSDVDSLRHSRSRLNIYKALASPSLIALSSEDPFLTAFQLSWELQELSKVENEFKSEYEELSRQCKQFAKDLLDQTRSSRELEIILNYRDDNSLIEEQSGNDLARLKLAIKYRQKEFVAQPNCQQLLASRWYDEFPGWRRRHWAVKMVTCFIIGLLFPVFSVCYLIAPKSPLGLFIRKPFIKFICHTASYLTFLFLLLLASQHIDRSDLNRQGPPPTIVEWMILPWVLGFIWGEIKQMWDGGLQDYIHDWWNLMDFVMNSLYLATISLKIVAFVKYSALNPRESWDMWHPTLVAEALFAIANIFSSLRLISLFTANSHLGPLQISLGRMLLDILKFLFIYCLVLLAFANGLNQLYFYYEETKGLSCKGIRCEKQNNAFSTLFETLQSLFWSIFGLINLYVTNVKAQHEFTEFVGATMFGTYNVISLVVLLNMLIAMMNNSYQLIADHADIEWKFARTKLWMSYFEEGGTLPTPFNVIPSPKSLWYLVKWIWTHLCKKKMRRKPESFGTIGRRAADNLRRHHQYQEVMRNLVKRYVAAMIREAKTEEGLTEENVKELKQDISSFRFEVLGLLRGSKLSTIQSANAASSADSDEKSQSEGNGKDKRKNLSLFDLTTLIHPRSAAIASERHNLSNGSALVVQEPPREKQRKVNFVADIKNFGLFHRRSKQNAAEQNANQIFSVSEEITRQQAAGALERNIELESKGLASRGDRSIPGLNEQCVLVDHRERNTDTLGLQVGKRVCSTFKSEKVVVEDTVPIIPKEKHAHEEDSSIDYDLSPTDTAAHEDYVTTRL
Sequence of Short transient receptor potential channel 6 (Mus musculus) (Q61143 whole entry, looked up): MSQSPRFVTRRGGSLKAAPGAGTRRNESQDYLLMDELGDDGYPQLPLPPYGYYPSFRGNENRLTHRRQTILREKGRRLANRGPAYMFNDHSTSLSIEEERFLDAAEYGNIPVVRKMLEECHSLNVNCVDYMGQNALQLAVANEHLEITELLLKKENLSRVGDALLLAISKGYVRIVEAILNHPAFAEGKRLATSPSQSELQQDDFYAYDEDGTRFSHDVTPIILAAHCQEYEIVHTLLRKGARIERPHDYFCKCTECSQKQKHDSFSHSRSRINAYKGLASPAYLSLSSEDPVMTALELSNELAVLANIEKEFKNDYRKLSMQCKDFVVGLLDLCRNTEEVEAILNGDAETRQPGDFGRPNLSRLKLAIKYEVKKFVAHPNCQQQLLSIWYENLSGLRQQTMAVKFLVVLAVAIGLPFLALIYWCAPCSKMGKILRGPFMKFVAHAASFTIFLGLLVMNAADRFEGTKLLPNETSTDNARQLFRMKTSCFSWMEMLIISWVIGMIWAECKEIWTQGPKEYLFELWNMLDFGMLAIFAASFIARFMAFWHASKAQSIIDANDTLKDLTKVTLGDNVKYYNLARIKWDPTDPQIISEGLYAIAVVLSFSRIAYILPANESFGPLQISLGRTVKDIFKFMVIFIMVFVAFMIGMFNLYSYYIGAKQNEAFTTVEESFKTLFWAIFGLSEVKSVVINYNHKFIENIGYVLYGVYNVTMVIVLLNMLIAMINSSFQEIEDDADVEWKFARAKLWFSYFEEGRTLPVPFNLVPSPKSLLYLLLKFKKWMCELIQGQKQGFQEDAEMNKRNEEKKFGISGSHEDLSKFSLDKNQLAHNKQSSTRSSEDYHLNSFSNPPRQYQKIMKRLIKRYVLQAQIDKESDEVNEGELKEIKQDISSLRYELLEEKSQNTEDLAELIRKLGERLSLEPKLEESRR

For orientation: inhibition means the relative decrease from the control value, in per cent. For `CCn1c(=O)c2cc(C(=O)N(C)c3cc(C)ccc3OC)sc2c2ccccc21`, the result in test [1], in test [2], in [3], in [4], in [6] and in test [7] was inactive. For the same molecule, the outcome in [8], in test [9], in test [10], in test [11], in [12] and in test [13] was inactive. Moreover, the result in test [14], in test [15], in [16] and in test [17] was inactive. Moreover, the inhibition in [5] is 74% (active).
For the molecule `N=c1c2c(n(Cc3ccc(Br)cc3)c3c1CCC3)CCCC2`, the outcome in test [1], in test [2], in test [3], in test [4], in [5] and in [6] was inactive. In addition, the result in test [7], in [8], in [9], in test [10], in [11] and in test [12] was inactive. The outcome in test [13], in test [14], in test [15], in test [16] and in test [17] was inactive.
Take `FC(F)(F)COc1nc(N2CCCCC2)nc(N2CCNCC2)n1`: the result in test [1], in [2], in test [3], in test [4], in [5] and in test [6] was inactive. Besides, the outcome in test [7], in [8], in [9], in test [10], in [11] and in test [12] was inactive. Besides, the result in test [13], in [14], in test [15], in test [16] and in [17] was inactive.
For `CCCCCCc1cc2cc(-c3nnc(-c4cc(OC)c(OC)c(OC)c4)o3)c(=O)oc2cc1O`, the result in test [1], in test [2], in test [3], in test [5], in [6] and in test [7] was inactive. Further, the outcome in test [8], in test [9], in test [10], in test [11], in test [12] and in test [13] was inactive. Moreover, the result in test [14] and in [16] was inactive. The potentiation in [4] is 37% (active); in test [15], 16.1% (active). Also, in [17], the activation is 4130% (active).
Take `O=C(CN1CCCN(S(=O)(=O)c2ccc(F)cc2)CC1)Nc1ccccc1Br`: the outcome in test [1], in test [2], in test [3], in test [4], in test [6] and in test [7] was inactive. The outcome in test [8], in test [9], in [10], in [11], in [12] and in test [13] was inactive. The result in test [14], in [15], in test [16] and in test [17] was inactive. Also, the inhibition in [5] is 70% (active).
On to `c1ccc(-c2nc(NCc3cccnc3)c3ccccc3n2)cc1`, for which the result in test [1], in [2], in test [3], in test [4], in test [6] and in [7] was inactive. Also, the result in test [8], in test [9], in test [10], in [11], in [12] and in [13] was inactive. In addition, the outcome in [15], in test [16] and in test [17] was inactive. Moreover, the inhibition in test [5] was 89% (active); in test [14], 36.3% (active).
Regarding `COc1cccc(OCc2cc(C(=O)N3CCN(C)C(c4ccccc4)C3)no2)c1` (configuration not stated), the outcome in test [1], in [2], in test [3], in [4], in [5] and in test [6] was inactive. Besides, the result in test [7], in test [8], in test [9], in [10], in test [11] and in [12] was inactive. In addition, the outcome in [13], in test [14], in [16] and in test [17] was inactive. For the same molecule, the potentiation in test [15] was 16.7% (active).
Take `COc1ccccc1CC(=O)N1CCN(S(=O)(=O)c2ccccc2)CC1`: the outcome in test [1], in test [2], in test [3], in [5], in test [6] and in test [7] was inactive. In addition, the result in test [8], in test [9], in [10], in test [11], in [12] and in test [13] was inactive. For the same molecule, the result in test [14], in test [16] and in test [17] was inactive. The potentiation was 24% (active) in test [4] and 44.4% (active) in [15].
Take `C/C(N)=C(/C#N)C(=O)COC(=O)C1CCC(C(C)(C)C)CC1` (configuration not stated): the outcome in test [1], in [2], in test [3], in test [4], in test [5] and in [6] was inactive. Besides, the outcome in test [7], in test [8], in test [9], in test [10], in test [11] and in test [12] was inactive. The outcome in test [13], in test [14], in test [15], in test [16] and in test [17] was inactive.
In the case of `CCOc1cc(O)c(-c2[nH]ncc2-c2nc(C)cs2)cc1CC`, the result in [1], in [2], in test [3], in [5], in [6] and in test [7] was inactive. The outcome in test [8], in test [9], in test [10], in [11], in test [12] and in [13] was inactive. Moreover, the outcome in test [14], in test [16] and in test [17] was inactive. Besides, the potentiation in test [4] is 21% (active); in test [15] it was 20% (active).
For the molecule `Cc1cccc(C)c1OCC(=O)N1CC2(C)CC1CC(C)(C)C2` (configuration not stated), the result in test [1], in test [2], in [3], in test [4], in test [5] and in test [6] was inactive. The result in [7], in test [8], in test [9], in test [10], in [11] and in [12] was inactive. The outcome in test [13], in [14], in [15], in test [16] and in test [17] was inactive.
Regarding `Cc1cc(Cl)cc(C)c1OCCCCCn1ccnc1`, the activation in [1] was 88% (active); in [11], 47% (active); in [13] it was 34% (active). Also, the result in [2], in test [3], in test [4], in [5], in test [6] and in test [7] was inactive. The result in test [8], in test [9], in test [10], in test [12], in test [14] and in test [15] was inactive. Further, the result in test [16] and in test [17] was inactive.
As for `Clc1ccc(Cl)c(OCCCCN2CCNCC2)c1`, the result in test [1], in test [2], in test [3], in [5], in [6] and in [7] was inactive. The result in test [8], in [9], in test [10], in test [11], in [12] and in test [13] was inactive. Besides, the result in test [14], in [16] and in [17] was inactive. The potentiation in [4] was 13% (active); in [15] it was 6.61% (active).
With `CCOC(=O)CSc1nc2ccccc2c(=O)n1C1CCCC1`, the outcome in [1], in test [2], in test [3], in test [4], in test [5] and in [6] was inactive. Besides, the outcome in test [7], in test [8], in [9], in test [10], in test [11] and in test [12] was inactive. Also, the outcome in [13], in test [14], in test [15], in test [16] and in [17] was inactive.
Consider `Cc1ccc(-c2cc(C(=O)NCCCN3CCCC3)c3ccccc3n2)cc1C`, for which the outcome in test [1], in test [2], in test [3], in test [4], in [5] and in [6] was inactive. The outcome in test [7], in [8], in test [9], in test [10], in test [11] and in [12] was inactive. The outcome in test [13], in test [14], in test [16] and in [17] was inactive. In addition, in test [15], the potentiation is 17.7% (active).
In the case of `O=C(COc1ccccc1)NC1CCCCCCC1`, the outcome in [1], in test [2], in [5], in [6], in test [7] and in [8] was inactive. Further, the result in [9], in test [10], in test [11], in test [12], in [13] and in test [14] was inactive. For the same molecule, the outcome in [16] and in test [17] was inactive. The potentiation in test [3] was 9% (active); in [4] it was 33% (active); in test [15] it was 40.7% (active).
